Assay in all cases: NCI-60 one-dose screen, 48 h (100 = growth as untreated, 0 = no growth, -100 = all killed)
What all share (conditions): 10 µM unless noted

Assay [1] concerns T-47D breast.
Assay [2] relates to BT-549 breast.
The test system of assay [3] is MDA-MB-435 melanoma.
The test system of assay [4] is SW-620 colon.
Assay [5] has as its system MCF7 breast.
Assay [6] deals with HCT-116 colon.
Assay [7] has as its system HCC-2998 colon.
Assay [8] has as its system KM12 colon.

This is part of a sample that, as a whole, favours compounds with a hit. Of some 83,000 tested, about 20% had one in any assay.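 Results are percent growth after 48 hours of single-concentration exposure. 100 means growth as in untreated cells, lower positive values show inhibition; negative values down to -100 show cell death.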 A number with no mark means an inactive call. Active and inactive are the calls of the source. The calls were made as follows: active = growth percent below 10; inactive = the rest.

With `COc1cccc(/C=C/C(=O)Nc2cc(OC)c3c(c2)OCO3)c1`, the growth in assay [1] is 94.7%; in assay [2], 108%; in assay [3], 78.9%; in assay [4] it was 107%; in assay [5] it was 102%; in assay [6], 100%. The growth in assay [7] was 97%; in assay [8], 89.1%.
On to `CC(C)NCCCNC1=C(Cl)C(=O)c2ccccc2C1=O`, for which the growth in assay [1] is 101%; in assay [2], 99.8%; in assay [3], -66% (active); in assay [4], -30.7% (active); in assay [5], 63.4%; in assay [6], 70.7%. Further, the results for the growth in assay [7] and in assay [8] were 59.7% and 87.2%, respectively.
Turning to `COc1cc(C(=O)/C=C/c2c(C)n([O-])c3ccc(C(F)(F)F)cc3[n+]2=O)cc(OC)c1OC`, the growth in assay [1] is 18.3%; in assay [2], 80.6%; in assay [3], 94.1%; in assay [4], 26%; in assay [5], 45.4%; in assay [6] it was 21.1%. Also, the figures for the growth in assay [7] and in assay [8] were 105% and 91.4%, respectively.
In the case of `CCCCCCCCCCCCCCCCCCNC(=O)[C@H]1CSC(c2ccc(OC)cc2O)N1` (stereo partly drawn), the growth in assay [1] is 60%; in assay [2], 27.4%; in assay [3] it was 25.4%; in assay [4], 67.3%; in assay [5], 23.7%; in assay [6] it was 39.3%. Further, the growth in assay [7] is 76.7%; in assay [8] it was 27%.
For `Nc1nnc(-c2ccc3ccccc3c2O)o1`, the growth in assay [1] was 87.2%; in assay [2], 103%; in assay [3] it was 110%; in assay [4] it was 84.9%; in assay [5], 94%; in assay [6] it was 88.5%. Besides, the growth in assay [7] was 89.5%; in assay [8], 99.4%.
As for `CNc1ccc(Br)c2c1C(=O)c1ccccc1C2=O`, the growth in assay [1] was 97.1%; in assay [2], 104%; in assay [3], 108%; in assay [4], 107%; in assay [5] it was 72.4%; in assay [6], 96.6%. Also, the growth in assay [7] is 109%; in assay [8], 107%.
As for `COc1ccc(-c2cnoc2-c2ccc(OC)cc2O)cc1`, the growth in assay [1] is 40.3%; in assay [2] it was 56.5%; in assay [3] it was -29.4% (active); in assay [4] it was 11%; in assay [5], 19.6%; in assay [6], 16.5%. Further, the growth in assay [7] is 32%; in assay [8], 19.2%.
As to `Cc1ccc(-c2cc3nc(-c4ccccc4)nc(C(Cl)Cl)n3n2)cc1`, the growth in assay [1] is -47.1% (active); in assay [2], 60.3%; in assay [3] it was -68.3% (active); in assay [4], -48.2% (active); in assay [5] it was -10.7% (active); in assay [6], -87.6% (active). Besides, the values for the growth in assay [7] and in assay [8] were -90.6% (active) and -83.6% (active), respectively.
As to `C=C1C(=O)O[C@H]2[C@H]1CC/C(Cn1cc(CNC(=O)/C=C/c3c[nH]c4ccccc34)nn1)=C\CC[C@@]1(C)O[C@@H]21`, the growth in assay [1] was 107%; in assay [2], 112%; in assay [3] it was 83.9%; in assay [4], 49.9%; in assay [5], 42%; in assay [6] it was 63.8%. Also, the growth in assay [7] is 118%; in assay [8] it was 98%.
On to `COc1cc2c(cc1O)CCN1C[C@@H](CC(C)C)[C@@H](O)C[C@@H]21`, for which the growth was 91.1% in assay [1]; 108% in assay [2]; 103% in assay [3]; 102% in assay [4]; 102% in assay [5]; 101% in assay [6]. Moreover, the results for the growth in assay [7] and in assay [8] were 102% and 109%, respectively.
For the molecule `Cc1nc2cncc(C#Cc3cncc(C(=O)Nc4ccc(CN5CCN(C)CC5)c(C(F)(F)F)c4)c3)c2nc1C`, the growth was 26.6% in assay [1]; 37.6% in assay [2]; -1.99% (active) in assay [3]; 1.45% (active) in assay [4]; 19% in assay [5]; 5.45% (active) in assay [6]. The growth in assay [7] was 30.7%; in assay [8], 3.08% (active).
Regarding `Brc1cccc(-c2cc(-c3ccc4c(c3)OCCCO4)[nH]n2)c1`, the growth in assay [1] is 29.2% [25 µM]; in assay [2] it was 72.8% [25 µM]; in assay [3], -7% [25 µM] (active); in assay [4] it was 31.8% [25 µM]; in assay [5], 23.2% [25 µM]; in assay [6] it was 51.4% [25 µM]. Moreover, the growth in assay [7] is 75.6% [25 µM]; in assay [8], 20% [25 µM].
Consider `COc1cc(-c2nn(-c3cccc(NC(=O)Nc4ccc(Cl)c(Cl)c4)c3)cc2-c2ccncc2)ccc1Cl`, for which the growth was 2.98% (active) in assay [1]; 6.23% (active) in assay [2]; -45.8% (active) in assay [3]; 13.4% in assay [4]; 1.73% (active) in assay [5]; 8.67% (active) in assay [6]. In addition, the results for the growth in assay [7] and in assay [8] were 2.84% (active) and 1.3% (active), respectively.
On to `CCn1c2ccccc2c2cc(NC(=O)Nc3ccc([N+](=O)[O-])cc3C)ccc21`, for which the growth in assay [1] is 29.3%; in assay [2], 79.2%; in assay [3], 17.4%; in assay [4] it was 51.9%; in assay [5] it was 35.7%; in assay [6], 31.6%. Also, the growth in assay [7] is 10.5%; in assay [8], 26.5%.
In the case of `Cc1ccc(-c2nc(C#N)c(S(=O)(=O)n3nc(-c4ccccc4)cc3N)o2)cc1`, the growth in assay [1] is 18.2%; in assay [2], 96.8%; in assay [3] it was 100%; in assay [4], 31.8%; in assay [5], 79.5%; in assay [6], 63%. The growth in assay [7] was 112%; in assay [8], 107%.
Turning to `CC(=O)OC[C@]12CC[C@H]3[C@@H](C[C@H]4O[C@]45CC=CC(=O)[C@]35C)[C@]1(O)CC[C@@]2(O)[C@@](C)(O)C1CC(C)=C(C)C(=O)O1` (stereo partly drawn), the growth is -23.2% (active) in assay [1]; -12.2% (active) in assay [2]; -77.4% (active) in assay [3]; -32.1% (active) in assay [4]; -27% (active) in assay [5]; -29.3% (active) in assay [6]. In addition, the growth in assay [7] was -82.8% (active); in assay [8] it was -70.8% (active).
In the case of `Cc1ccc(N2CCN(C(C)C(N)=O)CC2)cc1` (stereo not drawn), the growth was 102% in assay [1]; 88.9% in assay [2]; 114% in assay [3]; 107% in assay [4]; 106% in assay [5]; 98.3% in assay [6]. The growth was 102% in assay [7] and 112% in assay [8].
As to `C[n+]1c(/C=C/c2c(O)ccc3ccccc23)ccc2ccccc21`, the growth was 26.6% in assay [1]; 27.9% in assay [2]; 25.6% in assay [3]; 17% in assay [4]; 15.9% in assay [5]; -13.9% (active) in assay [6]. Also, the values for the growth in assay [7] and in assay [8] were 59.8% and 38.7%, respectively.
On to `c1ccc(-c2cn(-c3ccccc3)c(-c3ccccc3)n2)cc1`, for which the growth in assay [1] was 67.5%; in assay [2], 72.5%; in assay [3], 72.6%; in assay [4], 23.2%; in assay [5] it was -31.1% (active); in assay [6], -91.4% (active). Also, the growth is 92.3% in assay [7] and 11.8% in assay [8].
Take `COc1ccc(Nc2ncccc2C(=O)NCc2cn(Cc3cccc(Oc4ccccc4)c3)nn2)c(OC)c1`: the growth in assay [1] was 51.6%; in assay [2], 43%; in assay [3] it was -24.2% (active); in assay [4], 26.4%; in assay [5], 25%; in assay [6], 15%. For the same molecule, the growth is -14.4% (active) in assay [7] and 17.9% in assay [8].
On to `COc1ccc(-c2[nH]nc(N)c2-c2cc(OC)c3c(c2)OCO3)cc1`, for which the growth in assay [1] was 62%; in assay [2], 59.2%; in assay [3], -12.8% (active); in assay [4], 20.5%; in assay [5], 32.3%; in assay [6], 30.9%. Also, the growth is 44.3% in assay [7] and 27.8% in assay [8].
Regarding `COc1ccc2c(c1)OC1=C(C(=O)OC1)C2c1cc(OC)c2c(c1)OCO2` (stereo not drawn), the growth is 52.1% in assay [1]; 26% in assay [2]; -22.5% (active) in assay [3]; 18.7% in assay [4]; 15% in assay [5]; 10% in assay [6]. The growth was 14.9% in assay [7] and 1.61% (active) in assay [8].
Consider `Clc1cc(Cl)cc(-c2ccc(-c3ccc(/C=N/NC4=NCCN4)cc3)s2)c1`, for which the growth is 56.4% in assay [1]; 94.3% in assay [2]; 25.8% in assay [3]; -59.7% (active) in assay [4]; 16% in assay [5]; -10.4% (active) in assay [6]. Also, the growth in assay [7] is 19.3%; in assay [8], -2.85% (active).
Regarding `Cn1ccc(=O)c(S(N)(=O)=O)c1`, the growth was 93.9% in assay [1]; 82% in assay [2]; 103% in assay [3]; 105% in assay [4]; 111% in assay [5]; 102% in assay [6]. Moreover, the values for the growth in assay [7] and in assay [8] were 102% and 103%, respectively.
Regarding `O=C(/C=C\c1cccc([N+](=O)[O-])c1)/C=C/c1cccc([N+](=O)[O-])c1`, the growth in assay [1] is 97.9%; in assay [2], 88.9%; in assay [3], 36.7%; in assay [4], 18.9%; in assay [5], 19%; in assay [6], -31.2% (active). The results for the growth in assay [7] and in assay [8] were 97% and -7.25% (active), respectively.
In the case of `COc1ccc(-c2nc(SCCC(C)C)nc(Nc3ccc(F)c(Cl)c3)c2C#N)cc1`, the growth in assay [1] was 72.4%; in assay [2], 97.1%; in assay [3], 79.1%; in assay [4], 54.8%; in assay [5], 69.1%; in assay [6], 68.3%. Also, the growth in assay [7] and in assay [8] was 102% each time.

(Values after PubChem BioAssay (NCI).)
